# Measured values as given in PubChem BioAssay (NCATS).
# Records with an inconclusive call do not appear. Where a call stands in place of a potency, no number is given. Active and inactive are the calls of the source. Calls follow the shape of the dose curve; as a rule, active = well fitted inhibition curve with a large enough effect; inconclusive = small, poorly fitted or top-dose-only effect; inactive = flat fitted curve, though single readings scatter.
# Tested on: CP297
# Assay: qHTS profiling for inhibitors of Plasmodium falciparum proliferation (AID 504749); also: nearly all actives have a fitted effect of over 60% in size
# Conditions: P. falciparum in erythrocytes, SYBR Green DNA, 72 h; series mostly up to 12.8 µM
# Method in brief: (§1)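 Each compound contacts P. falciparum-infected red blood cells for 72 h at 37 C; lysis buffer (Tris, EDTA, saponin, Triton X, SYBR Green I) is added and fluorescence measured next morning; values normalized to controls.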
# Potency is read from the fitted curve at half-maximal effect.
row,SMILES,Potency
1,C[N+](C)(C)CC(O)CC(=O)O (configuration not stated),inactive
2,CN(C)CC/C=C1\c2ccccc2CSc2ccccc21,inactive
3,CC(C)N1CCN(c2ccc(OC[C@@H]3CO[C@@](Cn4cncn4)(c4ccc(Cl)cc4Cl)O3)cc2)CC1,inactive
4,C[C@@H]1CCC[C@H](C)N1NC(=O)c1ccc(Cl)c(S(N)(=O)=O)c1,inactive
5,O=C(Cc1cccs1)NC1C(=O)N2C(C(=O)[O-])=C(C[n+]3ccccc3)CSC12 (configuration not stated),inactive

# Tested on: CP305
# Assay: as above
# Conditions: P. falciparum in erythrocytes, SYBR Green DNA, 72 h; series mostly up to 12.8 µM
# Method in brief: as §1
row,SMILES,Potency
1,C[N+](C)(C)CC(O)CC(=O)O (configuration not stated),inactive
2,CC(C)N1CCN(c2ccc(OC[C@@H]3CO[C@@](Cn4cncn4)(c4ccc(Cl)cc4Cl)O3)cc2)CC1,inactive
3,C[C@@H]1CCC[C@H](C)N1NC(=O)c1ccc(Cl)c(S(N)(=O)=O)c1,inactive
4,O=C(Cc1cccs1)NC1C(=O)N2C(C(=O)[O-])=C(C[n+]3ccccc3)CSC12 (configuration not stated),inactive

# Tested on: CP315
# Assay: as above
# Conditions: P. falciparum in erythrocytes, SYBR Green DNA, 72 h; series mostly up to 12.8 µM
# Method in brief: as §1
row,SMILES,Potency
1,C[N+](C)(C)CC(O)CC(=O)O (configuration not stated),inactive
2,CC(C)N1CCN(c2ccc(OC[C@@H]3CO[C@@](Cn4cncn4)(c4ccc(Cl)cc4Cl)O3)cc2)CC1,inactive
3,C[C@@H]1CCC[C@H](C)N1NC(=O)c1ccc(Cl)c(S(N)(=O)=O)c1,inactive
4,O=C(Cc1cccs1)NC1C(=O)N2C(C(=O)[O-])=C(C[n+]3ccccc3)CSC12 (configuration not stated),inactive

# Tested on: CP325
# Assay: as above
# Conditions: P. falciparum in erythrocytes, SYBR Green DNA, 72 h; series mostly up to 12.8 µM
# Method in brief: as §1
row,SMILES,Potency
1,C[N+](C)(C)CC(O)CC(=O)O (configuration not stated),inactive
2,CC(C)N1CCN(c2ccc(OC[C@@H]3CO[C@@](Cn4cncn4)(c4ccc(Cl)cc4Cl)O3)cc2)CC1,inactive
3,C[C@@H]1CCC[C@H](C)N1NC(=O)c1ccc(Cl)c(S(N)(=O)=O)c1,inactive
4,O=C(Cc1cccs1)NC1C(=O)N2C(C(=O)[O-])=C(C[n+]3ccccc3)CSC12 (configuration not stated),inactive

# Tested on: CP329
# Assay: as above
# Conditions: P. falciparum in erythrocytes, SYBR Green DNA, 72 h; series mostly up to 12.8 µM
# Method in brief: as §1
row,SMILES,Potency
1,C[N+](C)(C)CC(O)CC(=O)O (configuration not stated),inactive
2,CN(C)CC/C=C1\c2ccccc2CSc2ccccc21,inactive
3,CC(C)N1CCN(c2ccc(OC[C@@H]3CO[C@@](Cn4cncn4)(c4ccc(Cl)cc4Cl)O3)cc2)CC1,inactive
4,C[C@@H]1CCC[C@H](C)N1NC(=O)c1ccc(Cl)c(S(N)(=O)=O)c1,inactive
5,O=C(Cc1cccs1)NC1C(=O)N2C(C(=O)[O-])=C(C[n+]3ccccc3)CSC12 (configuration not stated),inactive

# Tested on: CP335
# Assay: as above
# Conditions: P. falciparum in erythrocytes, SYBR Green DNA, 72 h; series mostly up to 12.8 µM
# Method in brief: as §1
row,SMILES,Potency
1,C[N+](C)(C)CC(O)CC(=O)O (configuration not stated),inactive
2,CC(C)N1CCN(c2ccc(OC[C@@H]3CO[C@@](Cn4cncn4)(c4ccc(Cl)cc4Cl)O3)cc2)CC1,inactive
3,C[C@@H]1CCC[C@H](C)N1NC(=O)c1ccc(Cl)c(S(N)(=O)=O)c1,inactive
4,O=C(Cc1cccs1)NC1C(=O)N2C(C(=O)[O-])=C(C[n+]3ccccc3)CSC12 (configuration not stated),inactive

# Tested on: DFO2036
# Assay: as above
# Conditions: P. falciparum in erythrocytes, SYBR Green DNA, 72 h; series mostly up to 12.8 µM
# Method in brief: as §1
row,SMILES,Potency
1,C[N+](C)(C)CC(O)CC(=O)O (configuration not stated),inactive
2,CN(C)CC/C=C1\c2ccccc2CSc2ccccc21,inactive
3,CC(C)N1CCN(c2ccc(OC[C@@H]3CO[C@@](Cn4cncn4)(c4ccc(Cl)cc4Cl)O3)cc2)CC1,inactive
4,C[C@@H]1CCC[C@H](C)N1NC(=O)c1ccc(Cl)c(S(N)(=O)=O)c1,inactive
5,O=C(Cc1cccs1)NC1C(=O)N2C(C(=O)[O-])=C(C[n+]3ccccc3)CSC12 (configuration not stated),inactive

# Tested on: DIV14
# Assay: as above
# Conditions: P. falciparum in erythrocytes, SYBR Green DNA, 72 h; series mostly up to 12.8 µM
# Method in brief: as §1
row,SMILES,Potency
1,C[N+](C)(C)CC(O)CC(=O)O (configuration not stated),inactive
2,CC(C)N1CCN(c2ccc(OC[C@@H]3CO[C@@](Cn4cncn4)(c4ccc(Cl)cc4Cl)O3)cc2)CC1,inactive
3,C[C@@H]1CCC[C@H](C)N1NC(=O)c1ccc(Cl)c(S(N)(=O)=O)c1,inactive
4,O=C(Cc1cccs1)NC1C(=O)N2C(C(=O)[O-])=C(C[n+]3ccccc3)CSC12 (configuration not stated),inactive

# Tested on: DIV17
# Assay: as above
# Conditions: P. falciparum in erythrocytes, SYBR Green DNA, 72 h; series mostly up to 12.8 µM
# Method in brief: as §1
row,SMILES,Potency
1,CC(C)N1CCN(c2ccc(OC[C@@H]3CO[C@@](Cn4cncn4)(c4ccc(Cl)cc4Cl)O3)cc2)CC1,inactive
2,C[C@@H]1CCC[C@H](C)N1NC(=O)c1ccc(Cl)c(S(N)(=O)=O)c1,inactive
3,O=C(Cc1cccs1)NC1C(=O)N2C(C(=O)[O-])=C(C[n+]3ccccc3)CSC12 (configuration not stated),inactive

# Tested on: DIV30
# Assay: as above
# Conditions: P. falciparum in erythrocytes, SYBR Green DNA, 72 h; series mostly up to 12.8 µM
# Method in brief: as §1
row,SMILES,Potency
1,C[N+](C)(C)CC(O)CC(=O)O (configuration not stated),inactive
2,CC(C)N1CCN(c2ccc(OC[C@@H]3CO[C@@](Cn4cncn4)(c4ccc(Cl)cc4Cl)O3)cc2)CC1,inactive
3,C[C@@H]1CCC[C@H](C)N1NC(=O)c1ccc(Cl)c(S(N)(=O)=O)c1,inactive
4,O=C(Cc1cccs1)NC1C(=O)N2C(C(=O)[O-])=C(C[n+]3ccccc3)CSC12 (configuration not stated),inactive

# Tested on: Dd2
# Assay: as above
# Conditions: P. falciparum in erythrocytes, SYBR Green DNA, 72 h; series mostly up to 12.8 µM
# Method in brief: as §1
row,SMILES,Potency
1,C[N+](C)(C)CC(O)CC(=O)O (configuration not stated),inactive
2,CN(C)CC/C=C1\c2ccccc2CSc2ccccc21,1780 nM (active)
3,CC(C)N1CCN(c2ccc(OC[C@@H]3CO[C@@](Cn4cncn4)(c4ccc(Cl)cc4Cl)O3)cc2)CC1,inactive
4,C[C@@H]1CCC[C@H](C)N1NC(=O)c1ccc(Cl)c(S(N)(=O)=O)c1,inactive
5,O=C(Cc1cccs1)NC1C(=O)N2C(C(=O)[O-])=C(C[n+]3ccccc3)CSC12 (configuration not stated),inactive

# Tested on: ECU
# Assay: as above
# Conditions: P. falciparum in erythrocytes, SYBR Green DNA, 72 h; series mostly up to 12.8 µM
# Method in brief: as §1
row,SMILES,Potency
1,C[N+](C)(C)CC(O)CC(=O)O (configuration not stated),inactive
2,CN(C)CC/C=C1\c2ccccc2CSc2ccccc21,inactive
3,CC(C)N1CCN(c2ccc(OC[C@@H]3CO[C@@](Cn4cncn4)(c4ccc(Cl)cc4Cl)O3)cc2)CC1,inactive
4,C[C@@H]1CCC[C@H](C)N1NC(=O)c1ccc(Cl)c(S(N)(=O)=O)c1,inactive
5,O=C(Cc1cccs1)NC1C(=O)N2C(C(=O)[O-])=C(C[n+]3ccccc3)CSC12 (configuration not stated),inactive
